Assay results: ChEMBL document CHEMBL4513216, “Probing the Open Global Health Chemical Diversity Library for Multistage-Active Starting Points for Next-Generation Antimalarials” (ACS Infect Dis, 2020)
Screen size: about 68,000 compounds; about 2,700 (4%) showed an effect of 50% or more. For the sample, strong results were picked, then their nearest neighbours and some compounds at random.

The compounds below were run on Plasmodium berghei (assay: Screen against P. berghei liver stage (PbLuc), transformed with Luciferase, at 2uM). Conditions: tested at 2 uM.
Format: functional, HepG2
Work on `CN(C)Cc1nnc2n1CCN(Cc1ccccn1)CC2` yielded an INHIBITION of -16.67%.
Compound `COc1ccc(C(C(=O)O)N2CCC(Cn3cccn3)CC2)cc1F` (centres undefined) has an INHIBITION of 15.46%.
`COCCNC(=O)N1CC(Cc2ccccc2F)C1` was tested, and the INHIBITION was -41.64%.
Work on `Cc1cccc(CN2C[C@@H]3COC[C@]3(CNC(=O)c3ccccc3)C2)n1` yielded an INHIBITION of 59.04%.
With `Cn1ccnc1CN1CCCN(C(=O)COC2CCCC2)CC1` the INHIBITION was 28.18%.
For `Cc1nc(C)c(C(=O)N2CCCc3c(F)cccc32)o1`, the INHIBITION was 54.77%.
For `Cc1cc(C(=O)N2C[C@H](c3ccccc3)[C@@H](N)C2)c2ccc(F)cc2n1`, the INHIBITION was 2.31%.
Compound `CC1CCc2nc(O)c(C(=O)NCCN(C)C)cc2C1` (centres undefined) has an INHIBITION of 27.24%.
`Cc1ccoc1C(=O)NC1CCN(Cc2cccc3ccccc23)CC1` gave an INHIBITION of 3.48%.
With `N#Cc1ccc(OC2CCN(C(=O)c3ccc(Br)o3)CC2)nc1` the INHIBITION was -2.43%.
Compound `COC(=O)CCC(=O)NC(C)Cc1ccccc1Br` (centres undefined) has an INHIBITION of 2.7%.
Work on `CNC(=O)C1CCN(C(=O)c2cccn2Cc2cccs2)CC1` yielded an INHIBITION of 56.67%.
`CCCn1ncc2c(C(=O)Nc3cnn(CC)c3C)cc(C3CC3)nc21` was tested, and the INHIBITION was 34.52%.
With `c1ccc(Cc2nc(CNC3CCOC4(CCOCC4)C3)no2)cc1` (centres undefined) the INHIBITION was 1.06%.
Compound `O=C(c1cc[nH]n1)N1CCC2(CC1)CC(Oc1cccnc1)CO2` (centres undefined) has an INHIBITION of -0.83%.
`Cc1nn(CCO)c(C)c1CNCc1cccnc1N(C)C` showed an INHIBITION of 23.42%.
Compound `Cc1ccc(CNC(=O)c2ccc(S(=O)(=O)N3C[C@H]4C[C@@H]3CN4)cc2)o1` has an INHIBITION of 44.86%.
Work on `Cc1cc(N2CCC3(CCC(=O)N(CCO)C3)CC2)nc(N(C)C)n1` yielded an INHIBITION of 19.59%.
`Cc1cnc(CN2CCCC2c2noc(C(C)C)n2)cn1` (centres undefined) gave an INHIBITION of 13.86%.
With `Cc1nnc2n1CCN(CCOc1cccc(C#N)c1)C2` the INHIBITION was 33.82%.
Compound `CC(C)C(=O)N1CCN(Cc2ccccn2)CC2(CC(=O)N(C)C2)C1` (centres undefined) has an INHIBITION of 31.5%.
For `Cc1ccc(CN2CCOC3(CCN(C(=O)N4CCCC4)CC3)C2)cc1`, the INHIBITION was 33.35%.
For `Cc1noc(C)c1CN1C(=O)[C@@H]2CC[C@H]1CN(Cc1cccc(O)c1)C2`, the INHIBITION was 30.42%.
`OCCN(Cc1nc(-c2ccc3c(c2)OCO3)no1)Cc1cccs1` was tested, and the INHIBITION was -49.59%.
`Brc1ccc(NCCCOC2CCOCC2)nc1` gave an INHIBITION of -11.28%.
For `O=C(CN1CCOC(Cn2cccn2)C1)NCc1ccccn1` (centres undefined), the INHIBITION was -12.75%.
`CN1CC(=O)N(c2cccc(F)c2)CC12CCN(S(=O)(=O)C1CC1)C2` (centres undefined) was tested, and the INHIBITION was -12.36%.
Work on `Cc1cccc(COC[C@H]2CC[C@H]3[C@H](CCN3Cc3ccco3)O2)n1` yielded an INHIBITION of -22.82%.
Work on `COCCN1CCC2(COCc3c(C)nc(N(C)C)nc32)C1` (centres undefined) yielded an INHIBITION of 54.62%.
